Measurements as given in ChEMBL document CHEMBL1157539, “Thousands of chemical starting points for antimalarial lead identification” (Nature, 2010).
“And” between values parts separate entries of the source, which are not always exact repeats. Equal values may be shown once.

Tests used:
Format in all cases: functional
Plasmodium falciparum [1] = experiment: GSK_TCMDC: Inhibition of Plasmodium falciparum 3D7 in whole red blood cells, using parasite LDH activity as an index of growth. Test compounds present at 2uM
Plasmodium falciparum [2] = experiment: GSK_TCMDC: Inhibition of Plasmodium falciparum Dd2 in whole red blood cells, using parasite LDH activity as an index of growth. Test compounds present at 2uM
HepG2 = experiment: GSK_TCMDC: Percent inhibition of human HepG2 cell line. Test compounds present at 10uM.

Row | SMILES | Inhibition (Plasmodium falciparum [1]) | Inhibition (Plasmodium falciparum [2]) | Inhibition (HepG2)
1 | O=C(Nc1cc(C(F)(F)F)cc(C(F)(F)F)c1)N1CCC(CN2CCC(c3c[nH]c4ccccc34)CC2)CC1 | 100% | 99% | 42%
2 | Cc1cc(N)nc2ccc(CNCCc3ccccc3Br)cc12.Cl | 100% | 77% | 28%
3 | O=C(C=Cc1ccc(F)c(Br)c1)NC1CCC(CN2CCC(c3c[nH]c4ccccc34)CC2)CC1 (stereo not given) | 100% | 67% and 50% | 28% and 39%
4 | CC(C)CNCc1cccc(-c2ccc(CN(C(=O)Nc3ccccc3)C3CCN(Cc4ccccc4)CC3)cc2)c1.O=C(O)C(F)(F)F | 100% | 61% | 41%
5 | COCC(=O)N(Cc1ccccc1-c1ccc(CNCCc2ccccc2)cc1)C1CCN(Cc2ccccc2)CC1.O=C(O)C(F)(F)F | 94% | 86% | 39%
6 | OC(CNC1CCCCC1)c1ccc(Cl)c(Cl)c1 (stereo not given) | 99% | 96% | 17%
7 | S=C(Nc1ccccc1Cl)NC1CCC(CN2CCC(c3c[nH]c4ccccc34)CC2)CC1 (stereo not given) | 90% | 12% | 31%
8 | CC[C@H]1CN2CC[C@H]1C[C@H]2[C@H](O)c1cc(-c2cccc(Cl)c2)nc2ccc(OC)cc12.Cl | 98% | 99% | 16%
9 | Cc1[nH]c2ccccc2c1C1=CCN(CC2CC2C(=O)c2ccccc2)CC1 (stereo not given) | 95% | 88% | 18%
10 | Cc1ccc(/C=C/C(=O)NC2CCC(CN3CCC(c4c[nH]c5ccccc45)CC3)CC2)cc1C (stereo not given) | 100% | 71% and 91% | 23% and 38%
